The full list was thinned out, with hits kept by preference.
C diff HTS – blocks growth of Clostridium difficile | Clostridium difficile clinical isolate growth, OD600, 24 h; active compounds read low | growth activity, negative = inhibition, % at 16 µg/mL (by protocol) | hit rate 0.25% among 86,000 | AID 1259249;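 active means mean growth activity at or below -80% and every replicate also at or below -80%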
Of the large screens only hits and unclear results are named; the others gave an inactive call; ! = repeats disagree.

COc1cccc(C#Cc2ccc([C@H]3[C@H](CO)N4C(=O)CN(C(C)=O)C[C@@H]34)cc2)c1	none
COc1ccc2c3c([nH]c2c1)[C@H](CO)N(C(=O)C1CC1)CC31CN(C(=O)c2ccncc2)C1	none
CC=Cc1ccc2n(c1=O)C[C@@H]1[C@@H](CO)[C@H](C(=O)Nc3ccccc3)N(CC3CCCC3)[C@H]21 (mixture of isomers)	none
COc1ccc(NC(=O)N2CC[C@@H]3[C@@H](CO)N(C)c4ccc(Br)cc4[C@@H]32)cc1	none
O=C(Nc1ccc(F)cc1)N[C@@H]1C[C@@H]2O[C@H](CO)CC[C@@H]2O[C@@H]1CCc1ccc(-c2ccccc2)cc1	none
OC[C@@H]1Nc2ccc(C#Cc3cccc(F)c3)cc2[C@@H]2NCC[C@H]12	C diff HTS -98
C/C=C/c1ccc(C2[C@@H]3CN(C(=O)Nc4ccc(C(F)(F)F)cc4)C[C@H]2N3)cc1 (stereo not given in full)	none
COc1ccc2c3c([nH]c2c1)[C@@H](CO)N(CC1CC1)CC31CN(C(=O)Nc2cccc(F)c2)C1	none
C[C@H](CO)N1C[C@H](C)[C@@H](CN(C)Cc2ccc(C(F)(F)F)cc2)Oc2c(NC(=O)Nc3ccc(F)cc3)cccc2C1=O	none
COc1cccc(-c2ccc3c(c2)[C@H]2[C@H](CCN2C(=O)Nc2ccccc2OC)[C@H](CO)N3C)c1	none
COCC#Cc1ccc(CC[C@H]2O[C@H]3CC[C@@H](CO)O[C@H]3C[C@@H]2n2cc(C3CC3)nn2)cc1	none
C[C@@H]1CN([C@H](C)CO)C(=O)c2cccc(NC(=O)Nc3ccc(F)cc3)c2O[C@H]1CN(C)Cc1ccc(C(F)(F)F)cc1	none
CNC(=O)C[C@@H]1CC[C@H]2[C@@H](COC[C@@H](O)CN2C(=O)Nc2ccc(Cl)c(Cl)c2)O1	none
COc1ccccc1C#Cc1ccc2c(c1)[C@H]1NCC[C@H]1[C@@H](CO)N2	none
COC(=O)[C@@H]1[C@@H](CO)[C@@H]2Cn3c(ccc(C4=CCCCC4)c3=O)[C@@H]2N1CC1CCCCC1	none
N#Cc1cccc(-c2ccc(C3[C@@H]4CN(C(=O)Nc5ccc(C(F)(F)F)cc5)C[C@H]3N4)cc2)c1 (stereo not given in full)	C diff HTS -94
C[C@@H]1CN([C@@H](C)CO)C(=O)c2cccc(NC(=O)Nc3ccc(F)cc3)c2O[C@@H]1CN(C)Cc1ccc(C(F)(F)F)cc1	C diff HTS -92
Cc1cccc(S(=O)(=O)NC[C@@H]2CC[C@H]3NC[C@H]3O2)c1	none
COc1ccc(CN(C)C[C@H]2Oc3c(NC(=O)Nc4ccc(C(F)(F)F)cc4)cccc3C(=O)N([C@@H](C)CO)C[C@H]2C)cc1	C diff HTS -101
Cc1nn(C)cc1NC(=O)C[C@@H]1CC[C@@H]2[C@@H](COc3ccc(NC(=O)C4CCC4)cc3C(=O)N2C)O1	none
C[C@@H]1CN([C@@H](C)CO)C(=O)c2cccc(NC(=O)Nc3ccc(F)cc3)c2O[C@@H]1CN(C)Cc1ccc(-c2ccccc2)cc1	C diff HTS -93
CC=Cc1ccc2n(c1=O)C[C@H]1[C@H](CO)[C@@H](C(=O)NCC(F)(F)F)[C@@H]2N1C(=O)C1CCCC1 (mixture of isomers)	none
C[C@H](CO)N1C[C@H](C)[C@H](CN(C)Cc2ccc(-c3ccccc3)cc2)Oc2c(NC(=O)Nc3ccccc3)cccc2C1=O	none
Cc1cccc(-c2ccc([C@@H]3[C@@H](CO)N4C(=O)CN(C(=O)Cc5ccccn5)C[C@H]34)cc2)c1	none
CCCNC(=O)C[C@H]1CC[C@@H]2[C@H](COC[C@H](O)CN2C(=O)Nc2ccc(Cl)c(Cl)c2)O1	C diff HTS -101!
O=C(C[C@@H]1CC[C@@H]2[C@H](COC[C@H](O)CN2C(=O)Nc2ccc(Cl)c(Cl)c2)O1)NCc1ccc(Cl)cc1	none
COc1cccc(-c2ccc3c(c2)[C@H]2[C@H](CCN2C(=O)Nc2ccccc2OC)[C@@H](CO)N3C)c1	none
C[C@H]1CN([C@@H](C)CO)C(=O)c2cccc(NC(=O)Nc3ccc(C(F)(F)F)cc3)c2O[C@@H]1CN(C)Cc1ccc(C(F)(F)F)cc1	none
C[C@@H]1CN([C@@H](C)CO)C(=O)c2cccc(NC(=O)Nc3ccc(C(F)(F)F)cc3)c2O[C@@H]1CN(C)Cc1ccc(C(F)(F)F)cc1	C diff HTS -103
COc1ccc(NC(=O)N2CC[C@@H]3[C@@H](CO)N(C)c4ccc(-c5ccc(F)cc5)cc4[C@@H]32)cc1	none
COc1ccc(NC(=O)Nc2cccc3c2O[C@H](CN(C)Cc2ccc(C(F)(F)F)cc2)[C@@H](C)CN([C@H](C)CO)C3=O)cc1	none
CNC(=O)C[C@@H]1CC[C@@H]2[C@H](COC[C@@H](O)CN2C(=O)Nc2ccc(Cl)c(Cl)c2)O1	none
O=C(Nc1cccc(F)c1)N1C[C@@H]2N[C@H](C1)C2c1ccc(-c2cccnc2)cc1 (stereo not given in full)	none
CNC(=O)C[C@H]1CC[C@H]2[C@@H](COC[C@@H](O)CN2C(=O)Nc2ccc(Cl)c(Cl)c2)O1	none
COc1cccc(-c2ccc3c(c2)[C@@H]2[C@@H](CCN2C(=O)Nc2ccccc2OC)[C@@H](CO)N3C)c1	C diff HTS -97
COc1ccc(NC(=O)N2CC[C@@H]3[C@H]2c2cc(Br)ccc2N(C)[C@@H]3CO)cc1	C diff HTS -100
C[C@@H]1CN([C@@H](C)CO)C(=O)c2cccc(NC(=O)Nc3ccc(C(F)(F)F)cc3)c2O[C@H]1CN(C)Cc1ccc(C(F)(F)F)cc1	none
C[C@H]1CN([C@@H](C)CO)C(=O)Cc2cc(NC(=O)Cn3cnnn3)ccc2O[C@H]1CN(C)Cc1ccc(C(=O)Nc2ccccc2N)cc1	none
CO[C@H]1CN(C)C(=O)c2ccc(NC(=O)NC(C)C)cc2OC[C@H](C)N(C(=O)NC(C)C)C[C@@H]1C	none
CCOC(=O)[C@@H]1[C@@H]2C=C[C@]3(O2)[C@H](C(=O)NCc2ccccc2)N(CCCCCCO)C(=O)[C@@H]13	none
COc1ccc2c3c(n(C)c2c1)[C@H](CO)N(C(=O)CN(C)C)CC31CN(Cc2cccnc2)C1	none
O=S(=O)(c1ccc(F)cc1)N1CC[C@@H]2[C@@H](CO)Nc3ccc(C#Cc4cccc(F)c4)cc3[C@@H]21	none
O=C(C[C@@H]1CC[C@H]2[C@@H](COC[C@H](O)CN2C(=O)Nc2ccc(Cl)c(Cl)c2)O1)NC1CCC1	none
O=C(C1CCC1)N1[C@H](CO)[C@@H](c2ccccc2)C12CN(CCC(F)(F)F)C2	none
N#Cc1cccc(-c2ccc(C3[C@@H]4CN(C(=O)C5CCCC5)C[C@H]3N4)cc2)c1 (stereo not given in full)	none
O=C(Nc1ccc(C(F)(F)F)cc1)N1C[C@@H]2N[C@H](C1)C2c1ccc(-c2cccnc2)cc1 (stereo not given in full)	C diff HTS -102!
COc1ccc(CN(C)C[C@@H]2Oc3c(NC(=O)Nc4ccc(C(F)(F)F)cc4)cccc3C(=O)N([C@H](C)CO)C[C@H]2C)cc1	none
O=C(C[C@H]1C=C[C@H](NC(=O)c2ccccc2)[C@H](CO)O1)NCc1ccc(Oc2ccccc2)cc1	none
C[C@@H]1CN([C@H](C)CO)C(=O)c2cccc(NC(=O)Nc3ccc(F)cc3)c2O[C@H]1CN(C)Cc1ccc(-c2ccccc2)cc1	none
O=C(C[C@@H]1CC[C@@H]2[C@H](COC[C@@H](O)CN2C(=O)Nc2ccc(Cl)c(Cl)c2)O1)NCc1ccncc1	C diff HTS -96!
CC(C)CC#Cc1ccc2c(c1)O[C@@H](CN(C)Cc1ccc(C(=O)O)cc1)[C@H](C)CN([C@@H](C)CO)S2(=O)=O	none
COc1ccccc1NC(=O)N1C[C@@H]2N[C@H](C1)C2c1ccc(-c2cccc(C#N)c2)cc1 (stereo not given in full)	none
